Experimental data reported in PubChem BioAssay (NCATS).
“And” between values parts separate entries of the source, which are not always exact repeats. Equal values may be shown once. Inconclusive results are not listed. A structure can be active in one record and inactive in another. The source made the active and inactive calls. The call rests on the fitted dose curve; in most records, active means well fitted inhibition curve with a large enough effect; inconclusive means small, poorly fitted or top-dose-only effect; inactive means flat fitted curve, though single readings scatter.

Assays:
PC26 = experiment: qHTS profiling for inhibitors of Plasmodium falciparum proliferation (AID 504749); details: P. falciparum in erythrocytes, SYBR Green DNA, 72 h; series mostly up to 28.7 µM
Method in brief: (§1)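 Each compound contacts P. falciparum-infected red blood cells for 72 h at 37 C; lysis buffer (Tris, EDTA, saponin, Triton X, SYBR Green I) is added and fluorescence measured next morning; values normalized to controls.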

PC49 = experiment: as above; details: P. falciparum in erythrocytes, SYBR Green DNA, 72 h; series mostly up to 28.7 µM
Method in brief: as §1

SC27B = experiment: as above; details: P. falciparum in erythrocytes, SYBR Green DNA, 72 h; series mostly up to 28.7 µM
Method in brief: as §1

TAB109 = experiment: as above; details: P. falciparum in erythrocytes, SYBR Green DNA, 72 h; series mostly up to 28.7 µM
Method in brief: as §1

TAB113 = experiment: as above; details: P. falciparum in erythrocytes, SYBR Green DNA, 72 h; series mostly up to 28.7 µM
Method in brief: as §1

TAB165 = experiment: as above; details: P. falciparum in erythrocytes, SYBR Green DNA, 72 h; series mostly up to 28.7 µM
Method in brief: as §1

CRL-7250 = normal cell line; experiment: Cytotoxic Profiling of Annotated Libraries Using Quantitative High-Throughput Screening (AID 1296008); details: Five cell lines viability, CellTiter-Glo ATP luminescence, 48-72 h; max response: hits give low values; on max response: on the % scale 0 is the no-effect control and ±100 the full control effect
Method in brief: (§2)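 Cells exposed to compounds for 48 or 72 hr at 37 degrees Celsius. Viability read as ATP-coupled luminescence with CellTiter-Glo after 10 min at room temperature.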

HEK293 = experiment: as above; details: Five cell lines viability, CellTiter-Glo ATP luminescence, 48-72 h; max response: hits give low values
Method in brief: as §2

HaCat = experiment: as above; details: Five cell lines viability, CellTiter-Glo ATP luminescence, 48-72 h; max response: hits give low values
Method in brief: as §2

W2 = experiment: qHTS profiling for inhibitors of Plasmodium falciparum proliferation (AID 504749); details: P. falciparum in erythrocytes, SYBR Green DNA, 72 h; series mostly up to 28.7 µM
Method in brief: as §1
Further: nearly all actives have a fitted effect of over 60% in size.
Potency means the concentration at half of the fitted maximal effect.

C[N+]1(C)CCCCC1COC(=O)C(O)(c1ccccc1)c1ccccc1 (stereo not given)
inactive: Potency (PC26) | Potency (PC49) | Potency (SC27B) | Potency (TAB109) | Potency (TAB113) | Potency (TAB165)

Cn1ncnc1COc1nn2c(-c3c(F)cccc3F)nnc2cc1C1CCC1
inactive: outcome (CRL-7250) | outcome (HEK293) | outcome (HaCat)

CCOc1ccccc1-n1c(C(C)N2CCN(C(=O)COc3ccc(Cl)cc3)CC2)nc2ccccc2c1=O (stereo not given)
active: Potency (CRL-7250) 5.17 µM and 3.71 µM | Potency (HEK293) 4.11 µM and 2.95 µM | Potency (HaCat) 18.6 µM
inactive: max response (HaCat) -19.2%

CCCCCCCCOC(=O)c1ccccc1C(=O)OCCCCCCCC
inactive: Potency (PC26) | Potency (PC49) | Potency (SC27B) | Potency (TAB109) | Potency (TAB113) | Potency (TAB165) | Potency (W2)

N#CC1(N2CCCCC2)CCCCC1
inactive: Potency (PC26) | Potency (PC49) | Potency (SC27B) | Potency (TAB109) | Potency (TAB113) | Potency (TAB165) | Potency (W2)

FC(F)OC(F)(F)C(F)Cl (stereo not given)
inactive: Potency (PC26) | Potency (PC49) | Potency (SC27B) | Potency (TAB109) | Potency (TAB113) | Potency (TAB165) | Potency (W2)

CC(=O)O[C@H]1CC[C@H]2[C@@H]3CCC4=CC(=O)CCC4=C3C=C[C@]12C
inactive: Potency (PC26) | Potency (PC49) | Potency (SC27B) | Potency (TAB109) | Potency (TAB113) | Potency (TAB165) | Potency (W2)

O=c1[nH]c(=O)n(Cl)c(=O)n1Cl
inactive: Potency (PC26) | Potency (PC49) | Potency (SC27B) | Potency (TAB109) | Potency (TAB113) | Potency (TAB165) | Potency (W2)

O=[N+]([O-])c1cc(I)c(O)c(I)c1
inactive: Potency (PC26) | Potency (PC49) | Potency (SC27B) | Potency (TAB109) | Potency (TAB113) | Potency (TAB165) | Potency (W2)

COC1=CC=C2[C@H]3Cc4ccc(OC)c5c4[C@@]2(CCN3C)[C@H]1O5
inactive: Potency (PC26) | Potency (PC49) | Potency (SC27B) | Potency (TAB109) | Potency (TAB113) | Potency (TAB165)

Clc1ccc(Cl)cc1
inactive: Potency (PC26) | Potency (PC49) | Potency (SC27B) | Potency (TAB109) | Potency (TAB113) | Potency (TAB165) | Potency (W2)

CCC1(CC)C(=O)NC(=O)N(C)C1=O
inactive: Potency (PC26) | Potency (PC49) | Potency (SC27B) | Potency (TAB109) | Potency (TAB113) | Potency (TAB165)

CC(C)Nc1ccc(Nc2ccccc2)cc1
inactive: Potency (PC49)
active: Potency (PC26) 4.78 µM | Potency (SC27B) 12.6 µM | Potency (TAB109) 7.94 µM | Potency (TAB113) 10 µM | Potency (TAB165) 7.94 µM | Potency (W2) 4.78 µM

C=CCN(C1=NCCN1)c1c(Cl)cccc1Cl
inactive: Potency (PC26) | Potency (PC49) | Potency (SC27B) | Potency (TAB109) | Potency (TAB113) | Potency (TAB165) | Potency (W2)

CCC1(c2ccccc2)C(=O)NC(=O)N(C(=O)c2ccccc2)C1=O (stereo not given)
inactive: Potency (PC26) | Potency (PC49) | Potency (SC27B) | Potency (TAB109) | Potency (TAB113) | Potency (TAB165)

CCNC(C)Cc1cccc(C(F)(F)F)c1 (stereo not given)
inactive: Potency (PC26) | Potency (PC49) | Potency (SC27B) | Potency (TAB109) | Potency (TAB113) | Potency (TAB165)

O=C1CCO1
inactive: Potency (PC26) | Potency (PC49) | Potency (SC27B) | Potency (TAB109) | Potency (TAB113) | Potency (TAB165) | Potency (W2)

[N-]=[N+]=CC(=O)OCC(N)C(=O)O (stereo not given)
inactive: Potency (PC26) | Potency (PC49) | Potency (SC27B) | Potency (TAB109) | Potency (TAB113) | Potency (TAB165) | Potency (W2)

O=CC=O
inactive: Potency (PC26) | Potency (PC49) | Potency (SC27B) | Potency (TAB109) | Potency (TAB113) | Potency (TAB165) | Potency (W2)

S=C=S
inactive: Potency (PC26) | Potency (PC49) | Potency (SC27B) | Potency (TAB109) | Potency (TAB113) | Potency (TAB165) | Potency (W2)

Cc1sc2ccccc2c1CC1=NCCN1
inactive: Potency (PC26) | Potency (PC49) | Potency (SC27B) | Potency (TAB109) | Potency (TAB113) | Potency (TAB165)

O=C1CN(O)C(c2ccccc2)=c2cc(Cl)ccc2=N1
inactive: Potency (PC26) | Potency (PC49) | Potency (SC27B) | Potency (TAB109) | Potency (TAB113) | Potency (TAB165) | Potency (W2)

O=P(O)(O)C(Cl)(Cl)P(=O)(O)O
inactive: Potency (PC26) | Potency (PC49) | Potency (SC27B) | Potency (TAB109) | Potency (TAB113) | Potency (TAB165) | Potency (W2)

C[C@H]1CC[C@@H]2[C@@H](C)[C@H]3[C@H](C[C@H]4[C@@H]5CC=C6CC(O[C@@H]7O[C@H](CO)[C@H](O)[C@H](O[C@@H]8O[C@H](CO)[C@@H](O)[C@H](O)[C@H]8O)[C@H]7O[C@H]7O[C@@H](C)[C@H](O)[C@@H](O)[C@H]7O)CC[C@]6(C)[C@H]5CC[C@]34C)N2C1 (stereo not given in full)
inactive: Potency (PC26) | Potency (PC49) | Potency (SC27B) | Potency (TAB109) | Potency (TAB113) | Potency (TAB165)

O[C@H]1[C@H]2[C@H](O)CCCN2C[C@H]1O
inactive: Potency (PC26) | Potency (PC49) | Potency (SC27B) | Potency (TAB109) | Potency (TAB113) | Potency (TAB165) | Potency (W2)

O=c1[nH]cc(N(CCCl)CCCl)c(=O)[nH]1
inactive: Potency (PC26) | Potency (PC49) | Potency (SC27B) | Potency (TAB109) | Potency (TAB113) | Potency (TAB165) | Potency (W2)

NCC(O)c1cccc(O)c1 (stereo not given)
inactive: Potency (PC26) | Potency (PC49) | Potency (SC27B) | Potency (TAB109) | Potency (TAB113) | Potency (TAB165) | Potency (W2)
